# Measurements published in PubChem BioAssay (NCI).
# Compounds without any hit were thinned out: in the full panel of roughly 83,000, 20% have a hit.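 Negative percent growth values reflect cell death: -40 means 40% of the cells present at the start died, and -100 means all died.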 Values without a mark were called inactive. The source made the active and inactive calls. Rule for the calls: active = growth percent below 10; inactive = the rest.
# Columns and labels:
# Test in all cases: NCI-60 one-dose screen, 48 h (100 = growth as untreated, 0 = no growth, -100 = all killed)
# Settings in all cases: 10 µM unless noted
# [1] = test system: HCT-15 colon
# [2] = test system: HT29 colon
# [3] = test system: SNB-75 CNS
# [4] = test system: SNB-19 CNS
# [5] = test system: U251 CNS
# [6] = test system: PC-3 prostate
# [7] = test system: SK-MEL-5 melanoma
# [8] = test system: UACC-62 melanoma
# [9] = test system: LOX IMVI melanoma
# [10] = test system: SK-MEL-28 melanoma
Compound,growth [1],growth [2],growth [3],growth [4],growth [5],growth [6],growth [7],growth [8],growth [9],growth [10]
Cc1ccc2nc(/C(C#N)=C(/CCCO)NC(Cc3ccccc3)C(=O)OCc3ccccc3)[nH]c(=O)c2c1 (stereo not given),117%,130%,113%,90.4%,104%,115%,73.3%,99.1%,98.5%,96.4%
Ic1ccccc1I,99.8%,107%,88.3%,103%,99%,99.7%,102%,97.3%,102%,108%
Cc1cccc(-c2nc(Nc3ccc4ncsc4c3)c3ccccc3n2)n1,70.7%,43.1%,105%,102%,77%,14.7%,42.4%,80.8%,93.2%,98.2%
C=C1C(=O)O[C@H]2[C@H]1CC/C(COC(=O)NCc1ccc(Cn3c(=O)sn(-c4ccc(C#N)cc4)c3=O)cc1)=C\CC[C@@]1(C)O[C@@H]21,87.8%,48.2%,80.3%,88.5%,81.2%,71.6%,89.5%,69.3%,65.9%,87.2%
C=C1C(=O)O[C@H]2[C@H]1CC/C(COC(=O)/C=C\C(=O)NCc1ccc(Cn3c(=O)sn(CCCCC)c3=O)cc1)=C\CC[C@@]1(C)O[C@@H]21,38.8%,41.3%,110%,94.8%,84.4%,81.9%,106%,70.1%,62.6%,91.1%
Cc1cc2c(cc1C)N(C(=O)CCl)CC(=O)N2,7.57% (active),-60% (active),74.4%,88%,14.4%,71.2%,43.8%,70.7%,-9.81% (active),77.1%
CC1(C)NCCC[C@]2(C)[C@H]3CC[C@H]4[C@H]5[C@H](C(=O)/C=C/c6cccnc6)CCC[C@]5(CO)CC[C@@]4(C)[C@]3(C)CC[C@@H]12,33.5%,3.84% (active),75.8%,72.2%,11%,59.4%,87%,96.7%,13%,93.6%
CN(C)c1ccc(-c2ccc3c(c2)c(-c2ccccc2)nc(=O)n3C)cn1,30.4%,11.7%,27.8%,34.3%,30.4%,-42.8% (active),22%,25.2%,34.3%,55.2%
CC(C)(C)n1cc(-c2ccnc(NCCCNS(=O)(=O)c3cccc4ccccc34)c2)c(-c2cccc(F)c2)n1,44.6%,27.6%,67.2%,86.3%,65%,55.8%,74.5%,80.5%,54.7%,99.9%
Cc1ccc(-c2csc(NC(=O)c3ccccc3CN3C(=O)c4ccccc4C3=O)n2)cc1,90.8%,97.1%,87.3%,91.8%,95.5%,91.9%,95.5%,76.6%,99.3%,99.9%
COc1cc(Cl)c(C)cc1NC(=O)c1cc2ccccc2cc1O,9.39% (active),37.8%,21.4%,23.1%,6.67% (active),2.12% (active),-35.1% (active),14.2%,2.44% (active),36.5%
C#Cc1cccc(Nc2nc(C)nc3cc(NC(=O)CCl)ccc23)c1,-63.7% (active),-84% (active),-94.7% (active),-32.9% (active),-93.9% (active),-81.2% (active),-94% (active),-46.5% (active),-81.7% (active),-81.9% (active)
COc1cc(-c2nc3c(ncc4ccc(=O)n(-c5ccccc5)c43)s2)cc(OC)c1OC,78.6%,84.2%,56%,86.1%,80.3%,56.9%,68.5%,78.7%,58.4%,78.3%
CCN(CC)CCN1C(=O)c2c(c(C)c3c(oc4ccc(OC)cc43)c2C)C1=O,90%,87.5%,116%,88%,87.3%,90.7%,82.7%,97%,93.3%,91.6%
COC(=O)CC[C@@H]1O[C@@H](c2ccc(F)cc2)[C@@H](O)[C@H]1O,105%,108%,90.1%,108%,109%,96.8%,95.7%,106%,99.8%,102%
CCN(CC)CCCN1C(=O)c2c(c(C)c3c(oc4ccc(O)cc43)c2C)C1=O,-77.5% (active),-40.3% (active),90.4%,77.4%,47.3%,79.7%,48.4%,96%,-95.8% (active),81.8%
COc1cccc(-c2cc(-c3cccc(Cl)c3)c(C#N)c(=O)[nH]2)c1,48.6%,103%,30.8%,71.8%,73.2%,73.7%,68.6%,42.4%,75.1%,72.3%
COc1ccc(C(=O)/C=C/c2ccc(N3CCCCC3)cc2)cc1OC,94.9%,95.1%,84.3%,91.3%,95.6%,81%,90.4%,75.3%,97.1%,102%
Clc1c(Cl)[n+](Cc2ccc3ccccc3c2)cn1Cc1ccc2ccccc2c1,75.1%,-69.4% (active),10.3%,26.8%,-82.6% (active),3.79% (active),-79.7% (active),-42.8% (active),-21.4% (active),16.1%
N#CC1CCc2c(c(-c3ccc4nc(N)sc4c3)nc3ccc4[nH]ncc4c23)C1 (stereo not given),30%,15.4%,25.2%,67.7%,46.7%,21.8%,11.5%,36.2%,34.2%,54.9%
C=CCOC(=O)C1=C(C)N(CC)C(=O)NC1c1c(Cl)n(C)c2ccccc12 (stereo not given),82.5%,89.8%,92.3%,99.9%,97.9%,87.7%,100%,82.6%,88.6%,104%
NC(=O)c1cccc([C@@H]2O[C@H](CO)[C@@H](O)[C@H]2O)c1,12.8%,54%,9.91% (active),54.2%,41.1%,47.8%,97.4%,88.6%,91.5%,62.1%
CCN(CC)c1ccc(CNc2cc(C)nc3ccccc23)cc1,69.6%,43.3%,75.2%,73.8%,63.9%,64%,9.25% (active),68.5%,65%,78.4%
c1nc2ccc(-c3cc4ccc5[nH]ncc5c4c4c3CCCC4)cc2[nH]1,94.8%,58%,71.2%,74.9%,77.3%,63.1%,67.4%,31.9%,53.3%,41.7%
COc1ccc(/C=C/c2c(C(=O)/C=C/c3ccccc3)c(C)nc3ccccc23)cc1,-26.2% (active),1.64% (active),29.4%,16.3%,-59.9% (active),26.9%,21.2%,19.1%,-82.3% (active),18.7%
Fc1cc(Nc2ccc3c(OCCCN4CCOCC4)cccc3n2)ccc1Cl,-13.4% (active),-49.3% (active),37.3%,17.8%,14.4%,30.6%,63.6%,-31.7% (active),-78.7% (active),-35.8% (active)
